Data on nine sequences can be found in publication PMC11006913.

Positions count from the first letter of the chain named.

Holding throughout (experiment): PBM; 200 nM protein, PBS
What all share (conditions): dsDNA, one strand shown

Experiment [1] deals with ALX4 (Homo sapiens, UniProt Q9H161 200-286).
The target in experiment [2] is ALX4 (Homo sapiens, UniProt Q9H161 200-286, Q225E).
Experiment [3] deals with ALX1 (Homo sapiens, UniProt Q15699 118-204, L144V).
Experiment [4] has as its target ALX3 (Homo sapiens, UniProt O95076 139-225, N203Q).
Experiment [5] deals with ALX1 (Homo sapiens, UniProt Q15699 118-204, L144R).
Chain of ALX1 (Homo sapiens, UniProt Q15699 118-204, L144R) (Q15699 118-204 L144R): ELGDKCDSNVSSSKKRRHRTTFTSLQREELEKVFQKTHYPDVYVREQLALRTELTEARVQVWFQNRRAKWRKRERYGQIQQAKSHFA
For experiment [6], the target named is ALX3 (Homo sapiens, UniProt O95076 139-225).
Chain of ALX3 (Homo sapiens, UniProt O95076 139-225) (O95076 139-225): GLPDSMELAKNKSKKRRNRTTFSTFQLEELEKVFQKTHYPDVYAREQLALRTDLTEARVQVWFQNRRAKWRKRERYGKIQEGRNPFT
Experiment [7] has as its target PROP1 (Homo sapiens, UniProt O75360 56-141).
In experiment [8] the target is HESX1 (Homo sapiens, UniProt Q9UBX0 95-180, R109Q).
Chain of HESX1 (Q9UBX0 95-180 R109Q): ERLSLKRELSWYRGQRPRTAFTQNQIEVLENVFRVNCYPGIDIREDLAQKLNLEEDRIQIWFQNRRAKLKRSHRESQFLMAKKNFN
In experiment [9] the target is PROP1 (Homo sapiens, UniProt O75360 56-141, R99H).
Chain of PROP1 (Homo sapiens, UniProt O75360 56-141, R99H) (O75360 56-141 R99H): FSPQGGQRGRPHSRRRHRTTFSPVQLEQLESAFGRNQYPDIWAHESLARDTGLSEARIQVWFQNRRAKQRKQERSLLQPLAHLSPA
For experiment [10], the target named is ALX3 (Homo sapiens, UniProt O95076 139-225, L168Q).
Chain of ALX3 (Homo sapiens, UniProt O95076 139-225, L168Q) (O95076 139-225 L168Q): as the sequence (O95076 139-225) above, with L30Q counted along it
The target of experiment [11] is ALX3 (Homo sapiens, UniProt O95076 139-225, L168V).
Chain of ALX3 (Homo sapiens, UniProt O95076 139-225, L168V) (O95076 139-225 L168V): as the sequence (O95076 139-225) above, with L30V counted along it
Experiment [12] deals with PROP1 (Homo sapiens, UniProt O75360 56-141, F88S).
Chain of PROP1 (Homo sapiens, UniProt O75360 56-141, F88S) (O75360 56-141 F88S): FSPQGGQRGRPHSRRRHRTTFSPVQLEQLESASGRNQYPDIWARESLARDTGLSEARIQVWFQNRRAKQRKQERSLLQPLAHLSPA
For experiment [13], the target named is ALX3 (Homo sapiens, UniProt O95076 139-225, N203S).
Chain of ALX3 (Homo sapiens, UniProt O95076 139-225, N203S) (O95076 139-225 N203S): as the sequence (O95076 139-225) above, with N65S counted along it
In experiment [14] the target is T1, PAX4 (Homo sapiens, UniProt O43316 9-242, R200K).
T1 sequence: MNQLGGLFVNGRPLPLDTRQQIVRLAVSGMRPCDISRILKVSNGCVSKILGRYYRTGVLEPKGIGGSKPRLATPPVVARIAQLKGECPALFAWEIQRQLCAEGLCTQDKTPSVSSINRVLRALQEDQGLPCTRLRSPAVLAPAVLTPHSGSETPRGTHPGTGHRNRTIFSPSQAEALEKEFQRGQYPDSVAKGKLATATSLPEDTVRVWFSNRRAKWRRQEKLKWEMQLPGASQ

Experiment [15] has as its target T2, PAX4 (Homo sapiens, UniProt O43316 9-242).
T2 sequence: T1 sequence with K192R

The target in experiment [16] is T3, NKX2-6 (Homo sapiens, UniProt A6NCS4 118-204).
T3 sequence: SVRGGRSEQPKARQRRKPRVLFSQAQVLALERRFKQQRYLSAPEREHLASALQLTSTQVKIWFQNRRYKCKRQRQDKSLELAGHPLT

Experiment [17] concerns the target T4, NKX2-6 (Homo sapiens, UniProt A6NCS4 118-204, F151L).
T4 sequence: T3 sequence with F34L

Experiment [18] deals with HOXD13 (Homo sapiens, UniProt P35453 263-343).
Chain of HOXD13 (Homo sapiens, UniProt P35453 263-343) (P35453 263-343): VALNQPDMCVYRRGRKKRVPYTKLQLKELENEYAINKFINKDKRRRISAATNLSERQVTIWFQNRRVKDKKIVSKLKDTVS
Experiment [19] deals with HOXD13 (Homo sapiens, UniProt P35453 263-343, T313A).
Chain of HOXD13 (Homo sapiens, UniProt P35453 263-343, T313A) (P35453 263-343 T313A): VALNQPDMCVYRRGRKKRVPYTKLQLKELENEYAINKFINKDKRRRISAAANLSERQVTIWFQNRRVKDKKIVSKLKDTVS
Experiment [20] has as its target ALX1 (Homo sapiens, UniProt Q15699 118-204).
The target of experiment [21] is HOXA2 (Homo sapiens, UniProt O43364 129-215, R185T).
Chain of HOXA2 (Homo sapiens, UniProt O43364 129-215, R185T) (O43364 129-215 R185T): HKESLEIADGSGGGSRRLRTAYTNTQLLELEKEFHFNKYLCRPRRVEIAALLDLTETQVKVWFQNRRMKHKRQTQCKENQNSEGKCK
Experiment [22] has as its target PITX2 (Homo sapiens, UniProt Q99697 72-157).
Experiment [23] addresses HOXA2 (Homo sapiens, UniProt O43364 129-215, R185K).
Experiment [24] concerns the target HOXA2 (Homo sapiens, UniProt O43364 129-215, Y150S).
The target of experiment [25] is HOXA2 (Homo sapiens, UniProt O43364 129-215).
Chain of HOXA2 (Homo sapiens, UniProt O43364 129-215) (O43364 129-215): as the sequence (O43364 129-215 R185T) above, with T57R counted along it

Chain of ALX4 (Homo sapiens, UniProt Q9H161 200-286, Q225E) (Q9H161 200-286 Q225E): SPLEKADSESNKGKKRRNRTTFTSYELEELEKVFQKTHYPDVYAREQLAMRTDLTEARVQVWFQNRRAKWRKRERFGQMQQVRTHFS
Chain of ALX4 (Homo sapiens, UniProt Q9H161 200-286) (Q9H161 200-286): as the sequence (Q9H161 200-286 Q225E) above, with E26Q counted along it
Chain of PROP1 (Homo sapiens, UniProt O75360 56-141) (O75360 56-141): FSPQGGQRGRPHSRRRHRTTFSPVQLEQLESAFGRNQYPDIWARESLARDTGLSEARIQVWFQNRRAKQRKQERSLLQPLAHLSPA
Chain of ALX1 (Homo sapiens, UniProt Q15699 118-204, L144V) (Q15699 118-204 L144V): as the sequence (Q15699 118-204 L144R) above, with R27V counted along it
Chain of ALX3 (Homo sapiens, UniProt O95076 139-225, N203Q) (O95076 139-225 N203Q): as the sequence (O95076 139-225) above, with N65Q counted along it
Chain of ALX1 (Homo sapiens, UniProt Q15699 118-204) (Q15699 118-204): as the sequence (Q15699 118-204 L144R) above, with R27L counted along it
Chain of HOXA2 (Homo sapiens, UniProt O43364 129-215, R185K) (O43364 129-215 R185K): as the sequence (O43364 129-215 R185T) above, with T57K counted along it
Chain of HOXA2 (Homo sapiens, UniProt O43364 129-215, Y150S) (O43364 129-215 Y150S): as the sequence (O43364 129-215 R185T) above, with Y22S, T57R counted along it

In the case of AATTAAAG, the binding signal in [1] was 13.6 upbm affinity estimate (log intensity, higher = more binding, comparable within an allelic series); in experiment [2] it was 12.8 upbm affinity estimate (log intensity, higher = more binding, comparable within an allelic series); in experiment [3], 11.4 upbm affinity estimate (log intensity, higher = more binding, comparable within an allelic series); in experiment [4], 8.35 upbm affinity estimate (log intensity, higher = more binding, comparable within an allelic series); in experiment [5] it was 11 upbm affinity estimate (log intensity, higher = more binding, comparable within an allelic series); in experiment [6] it was 12.3 upbm affinity estimate (log intensity, higher = more binding, comparable within an allelic series). For the same sequence, the binding signal is 11.2 upbm affinity estimate (log intensity, higher = more binding, comparable within an allelic series) in experiment [7]; 8.69 upbm affinity estimate (log intensity, higher = more binding, comparable within an allelic series) in [8]; 10.9 upbm affinity estimate (log intensity, higher = more binding, comparable within an allelic series) in experiment [9]; 10.3 upbm affinity estimate (log intensity, higher = more binding, comparable within an allelic series) in experiment [10]; 9.9 upbm affinity estimate (log intensity, higher = more binding, comparable within an allelic series) in experiment [11]; 7.55 upbm affinity estimate (log intensity, higher = more binding, comparable within an allelic series) in [12]. Besides, in [13], the binding signal was 8.43 upbm affinity estimate (log intensity, higher = more binding, comparable within an allelic series).
As for CAGCGTAA, the binding signal in experiment [14] was 10.6 upbm affinity estimate (log intensity, higher = more binding, comparable within an allelic series); in experiment [15], 10.8 upbm affinity estimate (log intensity, higher = more binding, comparable within an allelic series).
With CCACATGG, the binding signal in experiment [1] is 8.13 upbm affinity estimate (log intensity, higher = more binding, comparable within an allelic series); in experiment [2] it was 8.32 upbm affinity estimate (log intensity, higher = more binding, comparable within an allelic series); in experiment [16], 9.61 upbm affinity estimate (log intensity, higher = more binding, comparable within an allelic series); in experiment [17], 9.23 upbm affinity estimate (log intensity, higher = more binding, comparable within an allelic series).
As to AATTTATC, the binding signal in [1] was 12 upbm affinity estimate (log intensity, higher = more binding, comparable within an allelic series); in experiment [2], 11.1 upbm affinity estimate (log intensity, higher = more binding, comparable within an allelic series); in [18], 11 upbm affinity estimate (log intensity, higher = more binding, comparable within an allelic series); in [7] it was 9.59 upbm affinity estimate (log intensity, higher = more binding, comparable within an allelic series); in experiment [9], 9.17 upbm affinity estimate (log intensity, higher = more binding, comparable within an allelic series); in experiment [19], 10.9 upbm affinity estimate (log intensity, higher = more binding, comparable within an allelic series). For the same sequence, in [12], the binding signal is 7.6 upbm affinity estimate (log intensity, higher = more binding, comparable within an allelic series).
GTCTTAAA: the binding signal was 10.3 upbm affinity estimate (log intensity, higher = more binding, comparable within an allelic series) in [14] and 10.4 upbm affinity estimate (log intensity, higher = more binding, comparable within an allelic series) in [15].
In the case of AATTTTCA, the binding signal was 11.5 upbm affinity estimate (log intensity, higher = more binding, comparable within an allelic series) in experiment [1]; 10.4 upbm affinity estimate (log intensity, higher = more binding, comparable within an allelic series) in experiment [2]; 9.64 upbm affinity estimate (log intensity, higher = more binding, comparable within an allelic series) in experiment [3]; 9.33 upbm affinity estimate (log intensity, higher = more binding, comparable within an allelic series) in experiment [5]; 10 upbm affinity estimate (log intensity, higher = more binding, comparable within an allelic series) in [20].
Turning to TGCCAGCA, the binding signal is 8.19 upbm affinity estimate (log intensity, higher = more binding, comparable within an allelic series) in experiment [1]; 8.28 upbm affinity estimate (log intensity, higher = more binding, comparable within an allelic series) in [2]; 6.8 upbm affinity estimate (log intensity, higher = more binding, comparable within an allelic series) in [7]; 6.79 upbm affinity estimate (log intensity, higher = more binding, comparable within an allelic series) in [9]; 6.93 upbm affinity estimate (log intensity, higher = more binding, comparable within an allelic series) in experiment [12].
With CACAGCTC, the binding signal in experiment [1] was 7.95 upbm affinity estimate (log intensity, higher = more binding, comparable within an allelic series); in experiment [2], 8.26 upbm affinity estimate (log intensity, higher = more binding, comparable within an allelic series); in experiment [7], 6.72 upbm affinity estimate (log intensity, higher = more binding, comparable within an allelic series); in experiment [9], 6.77 upbm affinity estimate (log intensity, higher = more binding, comparable within an allelic series); in experiment [12], 6.99 upbm affinity estimate (log intensity, higher = more binding, comparable within an allelic series).
With GAGGCACC, the binding signal was 8.21 upbm affinity estimate (log intensity, higher = more binding, comparable within an allelic series) in experiment [1]; 8.22 upbm affinity estimate (log intensity, higher = more binding, comparable within an allelic series) in experiment [2]; 7.41 upbm affinity estimate (log intensity, higher = more binding, comparable within an allelic series) in [21]; 7.66 upbm affinity estimate (log intensity, higher = more binding, comparable within an allelic series) in [4]; 7.88 upbm affinity estimate (log intensity, higher = more binding, comparable within an allelic series) in experiment [22]; 10.5 upbm affinity estimate (log intensity, higher = more binding, comparable within an allelic series) in experiment [23]. For the same sequence, the binding signal is 7.72 upbm affinity estimate (log intensity, higher = more binding, comparable within an allelic series) in [6]; 7.51 upbm affinity estimate (log intensity, higher = more binding, comparable within an allelic series) in [10]; 7.67 upbm affinity estimate (log intensity, higher = more binding, comparable within an allelic series) in experiment [11]; 10.4 upbm affinity estimate (log intensity, higher = more binding, comparable within an allelic series) in experiment [24]; 7.65 upbm affinity estimate (log intensity, higher = more binding, comparable within an allelic series) in experiment [13]; 7.42 upbm affinity estimate (log intensity, higher = more binding, comparable within an allelic series) in [25].
